Screening results as filed in PubChem.
An excerpt weighted towards active compounds, which were near 12% of everything screened.
AMA1 RON2 block: AMA1-RON2 (P. falciparum) interaction inhibition. AlphaScreen AMA1-biotinylated RON2 peptide binding. Potency, µM (doses to about 58.2 µM), inactives show top-dose activity change, negative = inhibition, usual class: inhibitors. 360,000 tested, 0.2% active. AID 720542;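 note: 0% = vehicle wells and -100% = peptide control; nearly all actives have a fitted effect of over 45% in size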
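AMA1 (3D7) with his tag at 25 nM final met compounds first, then biotinylated RON2 peptide at 25 nM; detection used donor plus acceptor beads, 10 µg/mL apiece, read by AlphaScreen after 30 min at room temperature.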
HCV inh: inhibitors of hepatitis C virus infection; Huh7.5.1 HCVcc-Cre infection, luciferase reporter, 44 h; 340,000 tested, 3.4% active; Potency, µM (titrated, usually from 41.8 µM), inactives show at the top dose activity change, negative = inhibition, actives largely listed as inhibitors; AID 651820; note: % is set by controls: 0 for no effect and ±100 for the full control effect
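Cells seeded at 1,000/well and cultured 4 h, then compounds added followed by HCVcc-Cre virus (~0.5 moi). After 44 h further culture, luciferase substrate was added, plates held 15 min at room temperature, and luminescence read for 15 sec.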
NS1 function inh: blocks influenza NS1 protein function; Potency, µM (top dose mostly 46.1 µM), without a hit: at the top dose activity, positive = more growth; 270,000 tested, 0.4% active; calls by dose curve; note: actives are rising curves; nearly all actives have a fitted effect of over 50% in size
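Recovery from NS1-induced slow growth read by OD600 in budding yeast switched to galactose assay medium (pH 6.0, -URA) at 1:100 dilution. Compound 23 nl per well; the matching strain lacking NS1 serves as control.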
SARS PLpro yeast: SARS-CoV PLP inhibition in yeast. AID 485353. Potency, µM (series often up to 32.9 µM), for the others: at the top dose activity, positive = growth rescue, actives largely listed as activators. 330,000 tested, 0.19% active. S. cerevisiae expressing SARS-CoV PLpro, growth rescue; calls by dose curve; note: 0% is about no effect; nearly all actives have a fitted effect of over 55% in size
Pf growth 96h: P. falciparum growth inhibition at 96 hours. 320,000 tested, 6.9% active. Potency, µM (doses to about 28.7 µM), for inactives: at the highest dose activity change, negative = inhibition, actives largely listed as inhibitors. P. falciparum luciferase reporter growth, 96 h; note: % is set by controls: 0 for no effect and ±100 for the full control effect
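96 h incubation, 37 C, 5% CO2, of luciferase-reporter P. falciparum-infected RBCs (2% hematocrit, 0.05% parasitemia final) with test compounds; endpoint luminescence.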
Pf growth 48h: P. falciparum growth inhibition at 48 hours (one generation) | P. falciparum luciferase growth in erythrocytes, 48 h | Potency, µM (highest dose often 28.7 µM), for inactives: at the top dose activity change, negative = inhibition, most hits filed as inhibitors | 310,000 tested, 5.9% active | AID 504832; note: % is set by controls: 0 for no effect and ±100 for the full control effect
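Here the parasites carry a stable luciferase gene and grow inside erythrocytes in Albumax-based RPMI medium with compound for one erythrocytic cycle. Activity is scored as loss of luminescent signal.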
Active calls of the source: *; u = inconclusive; x = no result shown. Unless noted, calls come from the whole dose curve; as a rule, active = well fitted curve in the direction sought with a large enough effect; inconclusive = small, poorly fitted or top-dose-only effect, or another doubt; inactive = no such curve, though single readings can be large; an effect the other way counts as inactive or inconclusive. Potency is the fitted concentration of half-maximal effect.

SMILES	AMA1 RON2 block	HCV inh	NS1 function inh	SARS PLpro yeast	Pf growth 96h	Pf growth 48h
CCOc1ccc(NC(=O)CN(C)S(=O)(=O)c2ccc3c(c2)CCC(=O)N3)cc1	-6.0%	-11.3%	-6.2%	0.6%	u	u
COc1ccc(OC)c(/C=C/C(=O)N2CCN(S(=O)(=O)c3cc(C)ccc3C)CC2)c1	16.4%	u	x	5.4%	u	u
CCOc1ccc(-n2c(-c3ccc(Cl)cc3)c[n+]3c2SCC3)cc1	9.0%	-24.8%	x	-1.1%	0.0465µM*	13.1µM*
Cc1nc2c(sc3nc4c(cc32)COC(C)(C)C4)c(=O)n1CC(=O)NCc1ccco1	-1.2%	-2.5%	-15.8%	-1.1%	u	125.3%
O=[N+]([O-])c1ccc(C=NNc2ccccc2)cc1	u	-6.3%	x	x	x	x
CC(C)[C@H](CO)NC(=O)[C@H]1O[C@@H](n2ccc(=O)[nH]c2=O)[C@H](O)[C@@H]1O	0.8%	x	x	x	x	x
CCNc1nc(NC(C)C)nc(ON=C(C)C)n1	x	-0.6%	-3.3%	9.0%	u	8.28µM*
CC(=O)c1ccc(C(C)(C)c2ccc(C(C)=O)s2)s1	63.5%	u	-31.8%	-2.4%	11.7µM*	u
S=C(N/N=C1\CCc2ccccc21)NC1CCCCC1	33.0%	8.91µM*	-4.3%	-4.3%	-49.6%	u
O=C(Nc1ccc(F)cc1F)c1cccn(Cc2ccccc2)c1=O	-9.1%	-26.1%	x	0.1%	81.1%	14.7µM*
NC1=NC[C@H](Cc2ccc(O)cc2)N1CCc1cccc2ccccc12	-5.7%	-1.7%	16.0%	-2.0%	1.04µM*	3.29µM*
COc1ccc(OC)c(NC(=O)c2cc(-c3ccc(C)cc3O)n[nH]2)c1	1.6%	-11.9%	u	4.4%	x	10.4µM*
COc1ccc(-c2cn[nH]c2-c2ccc(OCC(=O)NN)cc2O)cc1	95.2%	-2.8%	u	0.5%	u	u
COc1ccc(N(CC(=O)Nc2ccc(S(=O)(=O)N3CCOCC3)cc2)S(=O)(=O)c2ccccc2)cc1	-1.6%	3.98µM*	19.1%	2.3%	x	10.4µM*
CC(C)(C)NC(=O)COC(=O)c1ccc(Cl)c(S(N)(=O)=O)c1	9.3%	-6.7%	x	-7.5%	20.3%	16.0%
Cc1csc2cc(-c3cccc([N+](=O)[O-])c3)c(-c3cccc([N+](=O)[O-])c3)c[n+]12	19.0%	-0.9%	-1.7%	2.5%	0.465µM*	1.04µM*
COc1ccc(CN(CCN(C)C)Cc2ccccc2)c(OC)c1	u	-4.8%	-11.4%	9.5%	x	13.1µM*
CCCN1CCC(=O)N([C@H](CSc2ccc(Br)cc2)Cc2ccccc2)CC1	-24.4%	-11.3%	-0.3%	-0.1%	1.85µM*	u
COc1cccc(CC(=O)OC(C)C(=O)Nc2ccc(Cl)cn2)c1 (centres undefined)	-3.9%	-8.5%	x	-1.0%	7.3%	u
COC(=O)c1cccc(Nc2ncnc3ccc(C)cc23)c1	-6.0%	-22.7%	-46.9%	-11.1%	u	x
O=C(Nc1ccncc1)c1ccccc1Cl	11.9%	-0.4%	0.9%	-0.6%	u	35.4%
CC(=O)c1ccc(S(=O)(=O)N(C)CCCC(=O)NCc2ccc3c(c2)OCO3)cc1	-10.2%	-1.2%	x	-0.4%	u	u
CCOC(=O)c1c(C)[nH]c2c1cc(O)c1ccccc12	11.1%	u	0.9%	-6.0%	u	0.147µM*
Cc1ccc(Cn2ncc3c(N4CCOCC4)ncnc32)cc1	7.2%	u	-15.7%	-21.9%	51.0%	0.1%
CCOC(=O)N1CCN(C(=O)c2c[nH]c3ccc(S(=O)(=O)N(C)c4ccc(OCC)cc4)cc3c2=O)CC1	8.2%	18.1%	-15.4%	-0.9%	13.1µM*	23.8%
CCc1nc(SCc2ccc(Br)cc2)n[nH]1	26.6%	-12.1%	-33.5%	-5.0%	-7.1%	76.7%
